Reference: PubChem BioAssay (NCATS)
Records with an inconclusive call do not appear. Active and inactive are the calls of the source. Calls come from the whole dose curve; as a rule, active = well fitted curve in the direction sought with a large enough effect; inconclusive = small, poorly fitted or top-dose-only effect, or another doubt; inactive = no such curve, though single readings can be large; an effect the other way counts as inactive or inconclusive.

Tests used:
[1] = qHTS profiling for inhibitors of Plasmodium falciparum proliferation (AID 504749); note: nearly all actives have a fitted effect of over 60% in size; note: potency is the fitted concentration of half-maximal effect;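 for activity, negative = inhibition: 0% = DMSO vehicle and full inhibition = artemisinin control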; details: P. falciparum in erythrocytes, SYBR Green DNA, 72 h
Outline: (§1)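 Parasite proliferation within erythrocytes, 72 h exposure. Endpoint: SYBR Green I fluorescence after overnight lysis at room temperature. Controls: 0.29 uM artemisinin, DMSO.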

3D7 = assay: as above; details: P. falciparum in erythrocytes, SYBR Green DNA, 72 h; series mostly up to 28.7 µM
Outline: as §1

7G8 = assay: as above; details: P. falciparum in erythrocytes, SYBR Green DNA, 72 h; series mostly up to 28.7 µM
Outline: as §1

AA1029 = assay: as above; details: P. falciparum in erythrocytes, SYBR Green DNA, 72 h; series mostly up to 28.7 µM
Outline: as §1

AS120 = assay: as above; details: P. falciparum in erythrocytes, SYBR Green DNA, 72 h; series mostly up to 28.7 µM
Outline: as §1

ATS189 = assay: as above; details: P. falciparum in erythrocytes, SYBR Green DNA, 72 h; series mostly up to 28.7 µM
Outline: as §1

ATS95 = assay: as above; details: P. falciparum in erythrocytes, SYBR Green DNA, 72 h; series mostly up to 28.7 µM
Outline: as §1

C2A = assay: as above; details: P. falciparum in erythrocytes, SYBR Green DNA, 72 h; series mostly up to 28.7 µM
Outline: as §1

CP185 = assay: as above; details: P. falciparum in erythrocytes, SYBR Green DNA, 72 h; series mostly up to 28.7 µM
Outline: as §1

CP191 = assay: as above; details: P. falciparum in erythrocytes, SYBR Green DNA, 72 h; series mostly up to 28.7 µM
Outline: as §1

CP192 = assay: as above; details: P. falciparum in erythrocytes, SYBR Green DNA, 72 h; series mostly up to 28.7 µM
Outline: as §1

CP194 = assay: as above; details: P. falciparum in erythrocytes, SYBR Green DNA, 72 h; series mostly up to 28.7 µM
Outline: as §1

CP201 = assay: as above; details: P. falciparum in erythrocytes, SYBR Green DNA, 72 h; series mostly up to 28.7 µM
Outline: as §1

CP211 = assay: as above; details: P. falciparum in erythrocytes, SYBR Green DNA, 72 h; series mostly up to 28.7 µM
Outline: as §1

CP215 = assay: as above; details: P. falciparum in erythrocytes, SYBR Green DNA, 72 h; series mostly up to 28.7 µM
Outline: as §1

CP217 = assay: as above; details: P. falciparum in erythrocytes, SYBR Green DNA, 72 h; series mostly up to 28.7 µM
Outline: as §1

CP237 = assay: as above; details: P. falciparum in erythrocytes, SYBR Green DNA, 72 h; series mostly up to 28.7 µM
Outline: as §1

[2] = Dual reporter qHTS for antagonist of Pregnane X Receptor (hPXR) against the NCATS DSHEA and TCM libraries: Fluorescence Readout (AID 1920061); details: PXR dual reporter cells, antagonist mode; series mostly up to 40 µM; note: 0% is about no effect
Outline: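 Rifampicin-stimulated (2 uM final) hPXR-luciferase HepG2 cells were treated for 24 h with DSNP/TCM substances. Viability came from CellTiter-Fluor fluorescence, reporter activity from ONE-Glo luminescence.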

[3] = at 28.7 µM (top of the series), parasite line A
[4] = at 28.7 µM (top of the series), parasite line B

CN(C)C(=S)SSC(=S)N(C)C
active: Potency ([1]; parasite line A) 2.51 µM | Potency ([1]; parasite line B) 3.16 µM | Potency (3D7) 1.58 µM | Potency (7G8) 1.12 µM | Potency (AA1029) 2.24 µM | Potency (AS120) 3.55 µM | Potency (ATS189) 4.47 µM | Potency (ATS95) 3.16 µM | Potency (C2A) 3.16 µM | Potency (CP185) 2 µM | Potency (CP191) 3.16 µM | Potency (CP192) 3.79 µM | Potency (CP194) 3.38 µM | Potency (CP201) 4.26 µM | Potency (CP211) 2.69 µM | Potency (CP215) 5.36 µM | Potency (CP217) 3.98 µM | Potency (CP237) 1.58 µM

CC(C)C(Br)C(=O)NC(N)=O (configuration not stated)
inactive: activity, negative = inhibition [1, 3] 10.2% | activity, negative = inhibition [1, 4] 11.6% | Potency (3D7) | Potency (7G8) | Potency (AA1029) | Potency (AS120) | Potency (ATS189) | Potency (ATS95) | Potency (C2A) | Potency (CP185) | Potency (CP191) | Potency (CP192) | Potency (CP194) | Potency (CP201) | Potency (CP211) | Potency (CP215) | Potency (CP217) | Potency (CP237)

Cc1ccc(N=CN(C)C=Nc2ccc(C)cc2C)c(C)c1
inactive: activity, negative = inhibition [1, 3] 5.73% | activity, negative = inhibition [1, 4] 9.78% | Potency (3D7) | Potency (7G8) | Potency (AA1029) | Potency (AS120) | Potency (ATS189) | Potency (ATS95) | Potency (C2A) | Potency (CP185) | Potency (CP191) | Potency (CP192) | Potency (CP194) | Potency (CP201) | Potency (CP211) | Potency (CP215) | Potency (CP217) | Potency (CP237)

Cc1ncc2n1-c1ccc(Cl)cc1C(c1ccccc1F)=NC2
inactive: activity, negative = inhibition [1, 3] 7.97% | activity, negative = inhibition [1, 4] -15.6% | Potency (3D7) | Potency (7G8) | Potency (AA1029) | Potency (AS120) | Potency (ATS189) | Potency (ATS95) | Potency (C2A) | Potency (CP185) | Potency (CP191) | Potency (CP192) | Potency (CP194) | Potency (CP201) | Potency (CP211) | Potency (CP215) | Potency (CP217) | Potency (CP237)

NC(=O)OCCCc1ccccc1
inactive: activity, negative = inhibition [1, 3] -9.09% | activity, negative = inhibition [1, 4] 10.5% | Potency (3D7) | Potency (7G8) | Potency (AA1029) | Potency (AS120) | Potency (ATS189) | Potency (ATS95) | Potency (C2A) | Potency (CP185) | Potency (CP191) | Potency (CP192) | Potency (CP194) | Potency (CP201) | Potency (CP211) | Potency (CP215) | Potency (CP217) | Potency (CP237)

NC(=O)CN1CCCC1=O
inactive: activity, negative = inhibition ([1]; at 12.8 µM (top of the series), parasite line A) -0.277% | activity, negative = inhibition ([1]; at 12.8 µM (top of the series), parasite line B) 13.3% | Potency (3D7) | Potency (7G8) | Potency (AA1029) | Potency (AS120) | Potency (ATS189) | Potency (ATS95) | Potency (C2A) | Potency (CP185) | Potency (CP191) | Potency (CP192) | Potency (CP194) | Potency (CP201) | Potency (CP211) | Potency (CP215) | Potency (CP217) | Potency (CP237)

COc1ccc(C(=O)N2CCCC2=O)cc1
inactive: activity, negative = inhibition [1, 3] 4.48% | activity, negative = inhibition [1, 4] 11% | Potency (3D7) | Potency (7G8) | Potency (AA1029) | Potency (AS120) | Potency (ATS189) | Potency (ATS95) | Potency (C2A) | Potency (CP185) | Potency (CP191) | Potency (CP192) | Potency (CP194) | Potency (CP201) | Potency (CP211) | Potency (CP215) | Potency (CP217) | Potency (CP237)

COC(=O)C1=CCCN(C)C1
inactive: activity, negative = inhibition [1, 3] 0.472% | activity, negative = inhibition [1, 4] 19.4% | Potency (3D7) | Potency (7G8) | Potency (AA1029) | Potency (AS120) | Potency (ATS189) | Potency (ATS95) | Potency (C2A) | Potency (CP185) | Potency (CP191) | Potency (CP192) | Potency (CP194) | Potency (CP201) | Potency (CP211) | Potency (CP215) | Potency (CP217) | Potency (CP237)

NCc1cccnc1
inactive: activity, negative = inhibition [1, 3] -9.24% | activity, negative = inhibition [1, 4] -2.31% | Potency (3D7) | Potency (7G8) | Potency (AA1029) | Potency (AS120) | Potency (ATS189) | Potency (ATS95) | Potency (C2A) | Potency (CP185) | Potency (CP191) | Potency (CP192) | Potency (CP194) | Potency (CP201) | Potency (CP211) | Potency (CP215) | Potency (CP217) | Potency (CP237)

C[C@]12CC[C@H](O)CC1=CC[C@@H]1[C@@H]2CC[C@]2(C)C(=O)CC[C@@H]12
inactive: outcome [2]

CCCCCCCCC(=O)NCc1ccc(O)c(OC)c1
inactive: activity, negative = inhibition [1, 3] -0.439% | activity, negative = inhibition [1, 4] 7.79% | Potency (3D7) | Potency (7G8) | Potency (AA1029) | Potency (AS120) | Potency (ATS189) | Potency (ATS95) | Potency (C2A) | Potency (CP185) | Potency (CP191) | Potency (CP192) | Potency (CP194) | Potency (CP201) | Potency (CP211) | Potency (CP215) | Potency (CP217) | Potency (CP237)

C[N+]1(CCC(C(N)=O)(c2ccccc2)c2ccccc2)CCCCC1
inactive: activity, negative = inhibition [1, 3] -14.5% | activity, negative = inhibition [1, 4] -9.8% | Potency (3D7) | Potency (7G8) | Potency (AA1029) | Potency (AS120) | Potency (ATS189) | Potency (ATS95) | Potency (C2A) | Potency (CP185) | Potency (CP191) | Potency (CP192) | Potency (CP194) | Potency (CP201) | Potency (CP211) | Potency (CP215) | Potency (CP217) | Potency (CP237)

Oc1c(Br)cc(Br)cc1Br
inactive: activity, negative = inhibition [1, 3] 0.526% | activity, negative = inhibition [1, 4] -0.833% | Potency (3D7) | Potency (7G8) | Potency (AA1029) | Potency (AS120) | Potency (ATS189) | Potency (ATS95) | Potency (C2A) | Potency (CP185) | Potency (CP191) | Potency (CP192) | Potency (CP194) | Potency (CP201) | Potency (CP211) | Potency (CP215) | Potency (CP217) | Potency (CP237)
